The source of these data is ChEMBL document CHEMBL4888484, “Replenishing the malaria drug discovery pipeline: Screening and hit evaluation of the MMV Hit Generation Library 1 (HGL1) against asexual blood stage Plasmodium falciparum ,using a nano luciferase reporter read-out” (2022).

Among all 150,000 compounds or so, about 540 (0.36%) showed an effect of 50% or more. This excerpt belongs to a sample that is enriched for strong results.

The test system of the test is Plasmodium falciparum. Briefly: Primary screen in NF54 nanoGlo assay, in single point, at 2uM, 72h; a lower Z score goes with more inhibition. It is filed as functional, Erythrocyte. As to conditions: timepoint 72 hour.
Turning to `CCN(C(C)=O)c1nc2ccccc2n(CC(=O)Nc2cccc(C(C)=O)c2)c1=O`, the % Inhibition (commonly the relative decrease from the control value, in per cent) is recorded as -6% and the Z score is recorded as 0.97.
For `CC[C@H]1CN(Cc2cccn2-c2nccs2)CCN1C`, in that order: -2% and 0.41.
For `Cc1c(C(=O)NC[C@H]2CCCOC2)[nH]c2c(Cl)cccc12`, in that order: -9% and 1.62.
On to `CCn1ccc(C(=O)N2CCCN(Cc3c(C)noc3C)CC2)n1`, for which the “% Inhibition” value came out at -3% and the Z score is given as 0.35.
As for `C[C@H](N)c1ccc(Nc2ncc3cc(-c4ccncc4)ccc3n2)cc1`, the “% Inhibition” value is on record as 85% and the Z score is reported as -9.36.
For `CCNC(=O)N1CCN(c2ccc(-c3noc(C(F)(F)F)n3)cn2)CC1`, in that order: 12% and -1.6.
For `CN(CC(=O)NCc1cccs1)c1nnc(N2CCCC2=O)s1`, in that order: -2% and 0.36.
For `O=C(Nc1cccc(Cl)c1)Nc1nnc2cccc(Cl)n12`, in that order: -18% and 2.03.
Turning to `CC(C)(N)c1ccc(Cl)c(Cl)c1`, the “% Inhibition” value was -9% and the Z score is 1.19.
For `FC(F)(F)c1ccnc(Nc2ccc3c(c2)OCO3)n1`, in that order: -4% and 0.56.
For `NC(=O)[C@@H]1CCCCN1C(=O)c1ccnc(-n2cccn2)c1`, in that order: 12% and -1.33.
Take `CCC(=O)N1CCC(NCc2csc3ccccc23)C(CC)C1` (stereo not drawn): the “% Inhibition” value was -13% and the Z score stood at 1.94.
For `CC1=C(C(=O)N2C[C@H]3CC=CC[C@H]3C2)C(C)NC(=O)N1` (stereo partly drawn), in that order: -13% and 2.39.
As for `Cc1ccc2[nH]c3c(c2c1)CN(C)CCC3`, the “% Inhibition” value was 4% and the Z score was found to be -0.52.
For `CC(C)(C)c1ccc(=O)n(CC2CN(c3cnsn3)C2)n1`, in that order: -16% and 2.38.
For `CCOc1ccc(N2C[C@@H](C(=O)NCCc3ccco3)CC2=O)cc1`, in that order: 0% and -0.05.
For the molecule `Cc1cc(C(=O)N[C@H]2CCOC[C@@H]2OCc2ccccc2)c(C)n1C`, the “% Inhibition” value is recorded as 8% and the Z score is given as -1.34.
For `CN(Cc1cc(-c2ccccc2)n[nH]1)c1cc(C2CC(O)C2)nc(N)n1` (stereo not drawn), in that order: 7% and -1.1.
For `NC(=O)c1ccccc1NC(=O)C1CCN(c2cc(C3CC3)ncn2)CC1`, in that order: 57% and -10.93.
For `C[C@H](NCCn1cccn1)C(=O)N1CCCCC1`, in that order: 3% and -0.33.
Take `COc1ccc([C@H]2CC(=O)Nc3cccc4c3c2cn4Cc2ccccc2)cc1`: the “% Inhibition” value was determined as -4% and the Z score is given as 0.51.
In the case of `COc1cccc(Cn2c(=O)c3sccc3n(CC(=O)Nc3ccc(N(C)C)cc3)c2=O)c1`, the “% Inhibition” value is listed as 37% and the Z score is -1.71.
With `CCN(CC)c1ccc(C(=O)Nc2ccc3nc(N4CCCC4)cc(C)c3c2)cc1`, the “% Inhibition” value is given as 73% and the Z score is listed as -6.69.
For `CCOCCCNCc1ccc(F)cc1`, the “% Inhibition” value came to -10% and the Z score is on record as 1.59.
For `Cc1ccc(-n2ncc3c(N)c4c(nc32)CCCC4=O)cc1`, in that order: 12% and -2.26.
For `Cc1c([C@@H](NCc2ncccc2O)C(C)C)oc2ccccc12`, in that order: 97% and -8.67.
Turning to `Cc1ccncc1CN(C)C(=O)[C@]1(O)CCc2cc(Br)ccc2C1`, the “% Inhibition” value is on record as -5% and the Z score is on record as 1.08.
For `CC(C)COC(=O)c1nc2ccccc2nc1Nc1ccc2c(c1)OCCO2`, in that order: 8% and -0.98.
With `O=C(NCCN1CCC[C@H](CO)C1)c1cccc(-c2ccc3occc3c2)c1`, the “% Inhibition” value is listed as -3% and the Z score was 0.37.
On to `Cc1ccsc1CN(CCN1CCOCC1)[C@H]1CCCNC1`, for which the “% Inhibition” value is -5% and the Z score stood at 0.7.
For `CCNc1nc(C)cc(NCCNC(=O)c2cccc(Cl)c2)n1`, in that order: 23% and -3.44.
For `C[C@H]1NC(=O)N(c2cccc(C#N)c2)C1=O`, in that order: -4% and 0.53.
For `c1ccc2c(N3CCCC3)nc(N3CCN(C4CCCCC4)CC3)nc2c1`, in that order: -5% and 0.7.
For `CCCCN(CC)CCNC(=O)C1CCN(C2=NS(=O)(=O)C(c3ccc(OC)cc3)=C2C)CC1`, the “% Inhibition” value stood at 57% and the Z score is recorded as -3.61.
For `CC12CN(S(=O)(=O)c3ccccc3)C3(C(=O)O)CC1CCC23C` (stereo not drawn), in that order: 6% and -0.98.
For `C[C@H]1[C@@H]2[C@@H](O)C([C@H](C)C(=O)NC3CCCCC3)CC[C@@]2(C)CC[C@@H]1NC(=O)CC(C)(C)C` (stereo partly drawn), in that order: 69% and -5.14.
For `Cc1nnc(CN2CCC[C@H](c3nc(C(C)C)cs3)C2)s1`, in that order: -8% and 1.01.
As for `CNc1nc(N2CCOCC2)nc2ccccc12`, the “% Inhibition” value was 2% and the Z score is on record as -0.34.
For `c1ccc(CC2(c3nc(-c4cnccn4)no3)CCC2)cc1`, in that order: 13% and -2.33.
For `O=C(CCCc1ccccc1)Nc1cc(C2CC2)nn1-c1nc(-c2ccccc2)cc(=O)[nH]1`, in that order: 54% and -8.76.
For `CO[C@@H](C)C(=O)N(Cc1ncc[nH]1)c1cncc(Br)c1`, the “% Inhibition” value worked out at 2% and the Z score was -0.29.
For `O=C(Nc1nc2cccc(Cl)c2o1)c1cccc(F)c1`, in that order: 89% and -8.47.
With `Cc1cccc(-c2noc(N3CCOCC3)c2CN(C(=O)CC(C)C)C2CC2)c1`, the “% Inhibition” value is recorded as -12% and the Z score stood at 1.29.
`Oc1ccccc1CCN[C@H]1CCc2ccc(F)cc21`: the “% Inhibition” value turned out to be 98% and the Z score was -18.88.
Turning to `COc1ccc2cc3n(c2c1)C[C@@](C)(C(=O)NC1CCCCCC1)N(CCN1CCCCCC1)C3=O`, the “% Inhibition” value was 2% and the Z score is on record as -0.31.
For `CC(NC(=O)N(C)CC1CCCO1)c1ccc(N2CCOCC2)cc1` (stereo not drawn), in that order: -3% and 0.42.
Consider `O=C(Cn1cnc2ccc(Cl)cc2c1=O)NCCCc1ccccc1`, for which the “% Inhibition” value is 2% and the Z score is on record as -0.27.
For `CCCc1cc(C(=O)N2C[C@@H]3CC[C@H]2CN(C(C)=O)C3)n(C)n1`, in that order: 3% and -0.61.
For `Cc1c(C(=O)NC2CCN(c3ccc(=O)n(C)n3)CC2)cc(-c2ccc(F)cc2)n1C`, in that order: -5% and 0.6.
For `Cc1n(CC(=O)c2ccccc2)c2ccccc2[n+]1CC(=O)c1ccccc1`, in that order: 59% and -12.26.
As for `Cc1cc(C)cc(-c2cc3nc(C)cc(N4CCC(C(=O)Nc5ccc(C)c(Cl)c5)CC4)n3n2)c1`, the “% Inhibition” value is 36% and the Z score worked out at 1.15.
For `Cn1ccc(-c2nnc(NC(=O)C3CCCCC3)o2)n1`, in that order: -10% and 1.57.
For `COc1cc(NC(=O)N2Cc3cn[nH]c3CC(C)(C)C2)c(C)c(OC)c1`, in that order: 13% and -1.52.
For `CN(CCNC(=O)CCc1cn(-c2ccccc2)nc1-c1ccc2c(c1)OCO2)C1CCCCC1`, in that order: 63% and -8.26.
